HEK cytotox = Cytotoxic Profiling in HEK 293 Cell Line of Diverse Libraries Using Quantitative High-Throughput Screening. HEK 293 viability, ATP luminescence (CellTiter-Glo), 48-72 h. Potency, µM (series often up to 115 µM), for inactives: at the highest dose activity change, negative = cytotoxicity, actives largely listed as inhibitors. 6.6% of 94,000 active; note: potency is the fitted concentration of half-maximal effect; nearly all actives have a fitted effect of over 60% in size
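250 HEK 293 cells/well; compound by pintool; incubated 48 or 72 hr at 37 degree Celsius; CellTiter-Glo added, 10 min RT, luminescence imaged.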
IP6K1 inhibitor = Primary qHTS assay for small molecule inhibitors of Inositol hexaphosphate kinase 1 (IP6K1); Inositol hexakisphosphate kinase 1 (Homo sapiens), Q92551; IP6K1 kinase, ADP-Glo luminescence, 2 h; stronger effect = lower value; activity change, % (series mostly up to about 58 µM); 0.81% of 140,000 active; AID 1645851, 2021; in the data active = activity change below about -25%
Target sequence (Q92551 whole entry, looked up): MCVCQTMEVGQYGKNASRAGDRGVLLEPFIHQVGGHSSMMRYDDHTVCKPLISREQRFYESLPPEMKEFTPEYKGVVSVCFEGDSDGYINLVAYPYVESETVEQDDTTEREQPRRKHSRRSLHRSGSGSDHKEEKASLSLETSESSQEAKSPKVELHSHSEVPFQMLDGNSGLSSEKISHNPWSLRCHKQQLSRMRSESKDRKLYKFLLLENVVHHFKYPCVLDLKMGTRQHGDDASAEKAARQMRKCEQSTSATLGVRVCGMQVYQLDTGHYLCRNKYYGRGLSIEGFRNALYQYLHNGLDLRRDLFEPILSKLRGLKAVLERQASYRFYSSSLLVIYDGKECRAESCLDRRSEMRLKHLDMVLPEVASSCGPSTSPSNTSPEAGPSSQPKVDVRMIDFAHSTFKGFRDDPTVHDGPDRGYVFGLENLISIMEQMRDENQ
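ADP-Glo luminescence measures ADP made by human IP6K1 during a 2 h RT reaction with ATP/IP6 (mix at 1.3 mM/130 uM); top library doses 57.5 and 19.1 uM final.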
HEK293 viab = GF-AFC viability counterscreen for inhibitors of alpha-synuclein gene (SNCA) expression; HEK-293-SNCA-luc viability, GF-AFC fluorescence, 24 h; Potency, µM (highest dose often 57.1 µM), without a hit: at the top dose activity change, negative = cytotoxicity, most hits filed as cytotoxic; 0.12% of 150,000 active; AID 1671193, 2021;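 note: potency is the fitted concentration of half-maximal effect; 0% = DMSO-treated cells and -100% = medium-only wells without cells; nearly all actives have a fitted effect of over 30% in size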
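HEK-293-SNCA-luc cells (1500/well) plated 24 h, then exposed 24 h to a dilution series; GF-AFC added 30 min at 37C, fluorescence 405/540 nm; normalised to medium-only and DMSO wells, Hill fit.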
FLuc inh = Firefly luciferase inhibition profiling of diverse chemical library using quantitative high-throughput screening. 2.5% of 76,000 active. Luciferin 4-monooxygenase (Photinus pyralis), P08659. purified P. pyralis luciferase, luminescence, biochemical. AID 1347043, 2019. Potency, µM (titrated, usually from 115 µM), hits mostly inhibitors; note: potency is the fitted concentration of half-maximal effect; nearly all actives have a fitted effect of over 65% in size
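Cell-free enzyme assay, 10nM P. pyralis luciferase, luciferin and ATP each at 10uM. Inhibition profiled over a 6-point titration, read as luminescence.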
NIH3T3 tox = Cytotoxic Profiling in NIH 3T3 Cell Line of Diverse Libraries Using Quantitative High-Throughput Screening; 4.3% of 94,000 active; NIH 3T3 viability, CellTiter-Glo ATP luminescence, 48-72 h; Potency, µM (titrated, usually from 96.7 µM), for the others: top-dose activity change, negative = cytotoxicity, usual class: inhibitors; note: potency is the fitted concentration of half-maximal effect; nearly all actives have a fitted effect of over 55% in size
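Viability of NIH 3T3 cells after 48 or 72 hr compound treatment at 37 °C was assessed by CellTiter-Glo, with luminescence imaged following a 10 min room-temperature step.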
SNCA expr inh = Primary qHTS assay for inhibitors of alpha-synuclein gene (SNCA) expression | HEK-293 SNCA-luciferase knock-in, luminescence, 24 h | Potency, µM (titrated, usually from 57.2 µM), without a hit: at the highest dose activity change, negative = inhibition, usual class: inhibitors | 0.17% of 140,000 active;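 note: potency is the fitted concentration of half-maximal effect; plate controls were DMSO cells for no effect and cell-free wells for full effect; nearly all actives have a fitted effect of over 45% in size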
* marks the source's active call; other numbers are inactive results; i = inactive; ? = inconclusive; . = not tested or not shown; ! = not confirmed by another sample; [ ] = remark or other dose. Shown are actives, neighbours in structure and some others; about 7.3% of the full set was active somewhere. Unless noted, calls come from the whole dose curve; as a rule, active = well fitted curve in the direction sought with a large enough effect; inconclusive = small, poorly fitted or top-dose-only effect, or another doubt; inactive = no such curve, though single readings can be large; an effect the other way counts as inactive or inconclusive. Unless noted, % is set by controls: 0 for no effect and ±100 for the full control effect.

SMILES	HEK cytotox	IP6K1 inhibitor	HEK293 viab	FLuc inh	NIH3T3 tox	SNCA expr inh
COc1ccc(-c2cc(N3CCC(NC(=O)c4cc(C)cc(C)c4)C3)n[nH]2)cc1 (centres undefined)	?	10	-3%	i	-17%	-2%
F[C@@H]1CN(Cc2cccnc2)C[C@@H]1OCc1nc2ccccc2[nH]1	0%[172 µM]	6	4%[87.6 µM]	i	-8%[174 µM]	-16%[87.6 µM]
Cc1noc(C)c1-c1cc2cc(CN(C)C)oc2c(Nc2cccc([S+](C)(=O)[O-])c2)n1	50µM*	-4	-9%[87.6 µM]	i	45µM*	11%[87.6 µM]
O=C(NC1CCN(c2cc(-c3ccc(F)cc3)[nH]n2)C1)c1cccc(Cl)c1 (centres undefined)	?	0	?	i	?	?
COc1ccc(Nc2ccnc(N3CCC(C(=O)N4CCC(c5ccccc5)CC4)CC3)n2)cc1	13µM*	-1	-5%[12.5 µM]	.	20µM*	-5%
O=C1NCC2(CCCN(C(=O)c3cnc4c(O)cccn4c3=O)C2)O1 (centres undefined)	?	-7	20%	i	4%	-14%
CCOc1ccc(C(=O)N2CCCN(c3cc(-c4ccc(Cl)cc4)[nH]n3)CC2)cc1	40µM*	1	?	i	?	-28%
O=C(NC1CCCC1)N1CCN(c2nccc(Nc3ccccc3Cl)n2)CC1	40µM*	17	5%	.	?	-22%
c1cc(Cn2ccc3c(N4CCOCC4)nc(-c4cn[nH]c4)cc32)ccn1	-18%[172 µM]	3	6%[87.6 µM]	i	?	2%[87.6 µM]
CC(C)CCN1CCC2(COc3ccccc3C(=O)N2)C1 (centres undefined)	?	0	-4%[87.6 µM]	i	100µM*	5%[87.6 µM]
CCN(CC)C(=O)C[C@@H]1CCNC[C@@H]1Cc1cc(CC2CCCCC2)on1	71µM*	7	-16%[87.6 µM]	i	25µM*	-6%[87.6 µM]
Cn1cc(CN2CCNc3cc(Nc4cccnc4)ncc3C2)cn1	?	-19	-14%[87.6 µM]	i	?	6%[87.6 µM]
COc1cccc(CN2CCC(F)(C(=O)N3CCCC3)CC2)c1OC	?	8	-12%	.	?	12%
CNC(=O)c1cc(C)nc2onc(C3CCN([S+](=O)([O-])c4cccs4)CC3)c12	?	7	.	.	?	.
O=C(NC1CCCC1)NC1CCN(Cc2cccc(-c3cccs3)c2)CC1	?	-5	0%[12.5 µM]	.	-34%	10%
CCN(CC)C(=O)C(NC(=O)c1ccc(C)cc1)C1CCN(C(=O)c2cccc(OC)c2)CC1 (centres undefined)	?	-9	0%	i	-5%	7%
COCC(=O)N[C@H]1C[C@@H](Cc2cc(-c3ccccc3)on2)C1(C)C	?	-10	-11%[87.6 µM]	?	?	0%[87.6 µM]
CCNC(=O)N1CC(C(=O)NCc2cccc(F)c2)CC(c2ccc(F)c(C)c2)C1 (centres undefined)	?	2	3%	i	?	10%
COCCc1noc(C2CCCN(C(=O)Cn3ncc4ccccc4c3=O)C2)n1 (centres undefined)	?	8	3%	i	-10%	14%
COc1ccc(C(=O)N2CCCN(C)c3ccccc32)c(C)c1	45µM*	-1	1%	i	?	3%
COC1CN(C2CCN(C(=O)CCc3c[nH]c4ccccc34)CC2)C12CCOCC2 (centres undefined)	i	2	2%	i	1%	-12%
Clc1cccc(-n2ncc3c(N4CCCCCC4)ncnc32)c1	.	-6	-2%	.	.	54%
COc1cc(-c2cnc3n[nH]c(-c4ccc(F)cc4C)c3n2)ccn1	79µM*	2	8%[87.6 µM]	i	?	-22%[87.6 µM]
Clc1ccc(CNc2nc(-c3ccccc3)no2)cc1	?	-11	-2%	16µM*	?	59%
FC(F)Oc1cccc(CNC2CCC3(CCNCC3)CC2)c1	50µM*	9	-25%	i	?	-8%
SMILES	HEK cytotox	IP6K1 inhibitor	HEK293 viab	FLuc inh	NIH3T3 tox	SNCA expr inh
COc1ccc2c(c1)CN(CC=C(C)C)C(=O)CCN2CC(O)COc1ccccc1 (centres undefined)	79µM*	-14	.	.	?	.
CC1(C)[C@H]2CC[C@@H](CNC(=O)Cc3cccc(Cl)c3)[C@@H]1C2	100µM*	10	-5%[87.6 µM]	i	?	-18%[87.6 µM]
Cn1cnc2cc(-c3cccc(C(F)(F)F)c3)cc(C(=O)NCc3cccnc3)c21	100µM*	-7	-24%[87.6 µM]	i	?	13%[87.6 µM]
O=S(=O)(c1cccc(F)c1)N1CCC(OC2CCN(Cc3ccccc3)CC2)CC1	-5%	-10	-6%	i	-26%	-10%
c1cc(-c2cc(-c3ccncc3)c3cncn3c2)c2[nH]ccc2c1	100µM*	-6	-1%[87.6 µM]	?	40µM*	?
COc1ccc(-c2cc(N3CCCC(NC(=O)c4ccc(C(F)(F)F)cc4)C3)n[nH]2)cc1 (centres undefined)	?	0	-9%	i	45µM*	28%
O=C(c1ccco1)N1CCc2c(nc(-c3ccc(F)cc3)[nH]c2=O)C1	3%	20	9%	i	?	10%
COCCNC(=O)C1(C)CCc2cnc(NCc3ccccc3)nc21 (centres undefined)	-26%[172 µM]	-6	2%[87.6 µM]	i	89µM*	?
c1cncc(Nc2cc3c(cn2)CN(Cc2cccs2)CCN3)c1	?	-17	-13%[87.6 µM]	?	?	6%[87.6 µM]
CCC1C(=O)NCCN1Cc1cn(-c2cccc(F)c2)nc1-c1ccc(C)o1 (centres undefined)	?	9	-10%	28µM*	?	89%
O=C(O)CCCNC(=O)Cn1nc2c(cc1=O)CCCCC2	20%	3	-2%	i	i	-14%
CCCc1nnc(C[C@@H]2C[C@@H](C(C)C)[C@H](CN3CCN(CCO)CC3)C=C2C)o1	?	1	-7%[87.6 µM]	i	?	-3%[87.6 µM]
O=c1c2nc(N3CCC(c4ccccc4)CC3)ccc2ncn1Cc1ccccn1	?	-3	-2%[87.6 µM]	63µM*	-28%[138 µM]	-9%[87.6 µM]
O=[N+]([O-])c1cccc(-c2noc([C@@H]3Cc4nc[nH]c4CN3Cc3ccc(F)cc3)n2)c1	50µM*	20	-27%[87.6 µM]	i	?	-18%[87.6 µM]
